Where “and” joins values, the source holds several entries; their conditions need not be identical. Equal entries are not always repeated. Screen size: about 5,500 compounds; about 2,000 (36%) were called active. Roughly 18% stayed inconclusive and do not appear here. Rule as the data show it: active = normalized growth mostly below about 0.91 (no sharp cut-off); inconclusive = no clear call, values can overlap the other calls; inactive = mostly above about 0.92. The list shows a part of the results.
Assay: chemical genetic growth profiling, strain panel (AID 1159580);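 also: tested at 20 µM; growth read once vehicle control cultures reached saturation at 30 °C; 1 = growth at the plate median or of vehicle wells; lower values mean less growth of the strain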
Settings: S. cerevisiae deletion strains, growth OD

Measured: normalized growth

OCc1ccccc1O
inactive: locus YAL021C, strain ccr4, hits give low values 1.02 | locus YAL026C, strain drs2, hits give low values 1.02 | locus YAL030W, strain snc1, hits give low values 1 | locus YBL061C, strain skt5, hits give low values 1.03 | locus YBR009C, strain hhf1, hits give low values 1.02 | locus YBR021W, strain FUR4, hits give low values 1.02 | locus YBR023C, strain chs3, hits give low values 1.02 | locus YBR171W, strain sec66, hits give low values 1.01 | locus YBR229C, strain ROT2, hits give low values 1.02 | locus YBR231C, strain swc5, hits give low values 1.03 | locus YBR279W, strain paf1, hits give low values 1.03 | locus YCL011C, strain gbp2, hits give low values 1.03 | locus YCL016C, strain dcc1, hits give low values 1.02 | locus YCL029C, strain bik1, hits give low values 0.995 | locus YCL069W, strain vba3, hits give low values 1 | locus YCR088W, strain abp1, hits give low values 1.04 | locus YDL005C, strain med2, hits give low values 1.02 | locus YDL035C, strain GPR1, hits give low values 1.02 | locus YDL040C, strain nat1, hits give low values 1.01 | locus YDL074C, strain BRE1, hits give low values 1.04 | locus YDL101C, strain DUN1, hits give low values 1.02 | locus YDL134C, strain PPH21, hits give low values 1.02 | locus YDL185W, strain tfp1, hits give low values 0.992 | locus YDL192W, strain arf1, hits give low values 0.991 | locus YDR001C, strain nth1, hits give low values 1.02 | locus YDR069C, strain doa4, hits give low values 1.03 | locus YDR101C, strain arx1, hits give low values 0.987 | locus YDR137W, strain rgp1, hits give low values 1.02 | locus YDR150W, strain NUM1, hits give low values 1.02 | locus YDR159W, strain sac3, hits give low values 1.05 | locus YDR162C, strain NBP2, hits give low values 1 | locus YDR195W, strain ref2 1.02 | locus YDR297W, strain sur2, hits give low values 1.02 | locus YDR318W, strain mcm21, hits give low values 0.992 | locus YDR334W, strain swr1, hits give low values 1.03 | locus YDR335W, strain msn5, hits give low values 1.03 | locus YDR388W, hits give low values 0.991 | locus YDR392W, strain spt3, hits give low values 1.03 | locus YDR502C, strain sam2, hits give low values 0.988 | locus YEL003W, strain gim4, hits give low values 1.02 | locus YEL037C, strain rad23, hits give low values 1 | locus YEL061C, strain CIN8 (second series), hits give low values 1.01 | locus YEL061C, strain CIN8, hits give low values 1.01 | locus YER015W, strain faa2, hits give low values 0.998 | locus YER016W, strain bim1, hits give low values 1.03 | locus YER110C, hits give low values 0.995 | locus YER111C, strain swi4, hits give low values 0.997 | locus YER155C, strain BEM2 (second series), hits give low values 1.05 | locus YER155C, strain BEM2, hits give low values 1.02 | locus YER167W, strain BCK2, hits give low values 1.01 | locus YFR010W, strain ubp6, hits give low values 1.02 | locus YGL078C, strain dbp3, hits give low values 0.978 | locus YGL086W, strain mad1, hits give low values 1.01 | locus YGL167C, strain pmr1, hits give low values 1.02 | locus YGL173C, strain kem1, hits give low values 1.02 | locus YGL227W, strain vid30, hits give low values 1.03 | locus YGL240W, strain doc1, hits give low values 1.05 | locus YGL248W, strain PDE1, hits give low values 1.02 | locus YGL253W, strain hxk2, hits give low values 1.02 | locus YGR135W, strain pre9, hits give low values 0.982 | locus YGR252W, strain gcn5, hits give low values 0.994 | locus YHR013C, strain ard1, hits give low values 1.06 | locus YHR027C, strain rpn1, hits give low values 1.02 | locus YHR030C, strain SLT2, hits give low values 1.01 and 1.09 | locus YHR079C, strain IRE1 (second series), hits give low values 0.977 | locus YHR079C, strain IRE1, hits give low values 1.09 | locus YHR094C, strain hxt1, hits give low values 0.982 | locus YHR129C, strain ARP1, hits give low values 1.02 | locus YHR142W, strain chs7, hits give low values 1.03 | locus YHR200W, strain rpn10, hits give low values 0.995 | locus YIL066C, strain RNR3, hits give low values 1.02 | locus YIL073C, strain SPO22, hits give low values 0.949 | locus YIL125W, strain kgd1, hits give low values 0.993 | locus YIR030C, strain dcg1, hits give low values 0.989 | locus YJL092W, strain hpr5, hits give low values 1.02 | locus YJL095W, strain BCK1 (second series), hits give low values 1.02 | locus YJL095W, strain BCK1, hits give low values 1.02 and 1.04 | locus YJL115W, strain asf1, hits give low values 1.03 | locus YJL129C, strain trk1, hits give low values 1.01 | locus YJL134W, strain LCB3, hits give low values 1.02 | locus YJL154C, strain vps35, hits give low values 1.02 | locus YJL164C, strain tpk1, hits give low values 1.02 | locus YJL166W, strain qcr8, hits give low values 1.02 | locus YJL168C, strain set2, hits give low values 0.99 | locus YJL187C, strain SWE1 (second series), hits give low values 1.02 | locus YJR043C, strain POL32, hits give low values 1.02 | locus YJR066W, strain TOR1, hits give low values 1.01 | locus YJR075W, strain HOC1, hits give low values 1.02 | locus YKL009W, strain mrt4, hits give low values 0.988
